The target in assay [1] is Mitogen-activated protein kinase 10 (Homo sapiens) (UniProt P53779). The settings on record: at 10 µM.
The target of assay [2] is Vascular endothelial growth factor receptor 2 (Homo sapiens) (UniProt P35968). As to conditions: at 1 µM.
Assay [3] has the same target. The settings on record: at 10 µM.
For assay [4], the target named is LIM domain kinase 1 (Homo sapiens) (UniProt P53667). As to conditions: at 1 µM.
Assay [5] shares this target. The settings on record: at 10 µM.
Assay [6] concerns the target T1, Serine/threonine-protein kinase STK11 (Homo sapiens) (UniProt Q15831).
T1 sequence (whole entry): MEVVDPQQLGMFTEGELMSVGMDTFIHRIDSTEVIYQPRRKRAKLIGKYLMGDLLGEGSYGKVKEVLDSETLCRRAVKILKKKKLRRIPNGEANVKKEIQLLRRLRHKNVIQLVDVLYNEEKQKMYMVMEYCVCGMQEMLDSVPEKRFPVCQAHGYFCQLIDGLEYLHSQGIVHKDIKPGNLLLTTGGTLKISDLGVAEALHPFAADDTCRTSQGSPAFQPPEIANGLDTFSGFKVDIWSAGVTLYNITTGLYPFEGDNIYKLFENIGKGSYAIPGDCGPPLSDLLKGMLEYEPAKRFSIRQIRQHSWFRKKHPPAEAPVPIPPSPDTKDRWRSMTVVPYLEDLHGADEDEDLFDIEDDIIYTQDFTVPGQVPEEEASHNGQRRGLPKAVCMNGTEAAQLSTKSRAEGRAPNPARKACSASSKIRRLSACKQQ
As to conditions: at 1 µM.

For assay [7], the target named is T1, Serine/threonine-protein kinase STK11 (Homo sapiens). As to conditions: at 10 µM.
For assay [8], the target named is Serine/threonine-protein kinase 10 (Homo sapiens) (UniProt O94804). As to conditions: at 1 µM.
Serine/threonine-protein kinase 10 (Homo sapiens), sequence (O94804 whole entry, looked up): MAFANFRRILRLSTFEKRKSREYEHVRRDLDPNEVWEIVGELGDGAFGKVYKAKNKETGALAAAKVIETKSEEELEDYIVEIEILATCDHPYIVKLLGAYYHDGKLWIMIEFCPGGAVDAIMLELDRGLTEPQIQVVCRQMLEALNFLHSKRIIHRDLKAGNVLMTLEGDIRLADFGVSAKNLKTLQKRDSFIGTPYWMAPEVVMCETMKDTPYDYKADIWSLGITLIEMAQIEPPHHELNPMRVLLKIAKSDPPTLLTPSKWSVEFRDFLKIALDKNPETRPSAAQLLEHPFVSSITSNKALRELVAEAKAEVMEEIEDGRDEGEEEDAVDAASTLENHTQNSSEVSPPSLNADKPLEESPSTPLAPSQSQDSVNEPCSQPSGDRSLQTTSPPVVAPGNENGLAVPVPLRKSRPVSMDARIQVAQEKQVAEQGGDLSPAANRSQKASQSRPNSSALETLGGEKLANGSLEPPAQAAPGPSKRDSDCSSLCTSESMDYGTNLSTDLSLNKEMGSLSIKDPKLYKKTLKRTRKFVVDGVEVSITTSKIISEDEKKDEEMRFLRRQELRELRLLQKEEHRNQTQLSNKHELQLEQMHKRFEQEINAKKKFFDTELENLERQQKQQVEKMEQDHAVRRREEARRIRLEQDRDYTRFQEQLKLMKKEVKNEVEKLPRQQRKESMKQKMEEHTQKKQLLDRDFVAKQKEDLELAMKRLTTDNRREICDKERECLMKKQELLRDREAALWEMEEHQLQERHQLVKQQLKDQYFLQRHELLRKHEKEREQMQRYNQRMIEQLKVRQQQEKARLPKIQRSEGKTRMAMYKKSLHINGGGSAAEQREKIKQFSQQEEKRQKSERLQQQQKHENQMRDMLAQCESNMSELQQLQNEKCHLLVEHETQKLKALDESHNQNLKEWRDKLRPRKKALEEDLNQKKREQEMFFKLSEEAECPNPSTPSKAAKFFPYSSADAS
Assay [9] has the same target. The settings on record: at 10 µM.
The target in assay [10] is Tyrosine-protein kinase Lck (Homo sapiens) (UniProt P06239). As to conditions: at 1 µM.
Tyrosine-protein kinase Lck (Homo sapiens), sequence (P06239 2-509 limits assumed): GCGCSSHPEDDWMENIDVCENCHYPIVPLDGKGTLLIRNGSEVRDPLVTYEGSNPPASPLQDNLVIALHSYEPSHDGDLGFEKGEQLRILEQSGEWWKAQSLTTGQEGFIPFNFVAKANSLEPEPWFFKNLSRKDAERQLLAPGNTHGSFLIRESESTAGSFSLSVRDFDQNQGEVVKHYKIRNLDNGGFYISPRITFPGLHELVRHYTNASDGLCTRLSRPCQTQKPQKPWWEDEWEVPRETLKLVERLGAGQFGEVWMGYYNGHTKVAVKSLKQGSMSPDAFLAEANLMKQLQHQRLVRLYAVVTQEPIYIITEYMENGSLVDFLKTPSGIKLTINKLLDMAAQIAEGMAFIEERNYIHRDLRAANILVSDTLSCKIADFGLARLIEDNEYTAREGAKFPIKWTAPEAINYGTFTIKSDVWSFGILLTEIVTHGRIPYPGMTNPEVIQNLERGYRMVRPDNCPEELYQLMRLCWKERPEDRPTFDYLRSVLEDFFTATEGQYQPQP

Each structure is given as a SMILES string.

Vascular endothelial growth factor receptor 2 (Homo sapiens), sequence (P35968 whole entry): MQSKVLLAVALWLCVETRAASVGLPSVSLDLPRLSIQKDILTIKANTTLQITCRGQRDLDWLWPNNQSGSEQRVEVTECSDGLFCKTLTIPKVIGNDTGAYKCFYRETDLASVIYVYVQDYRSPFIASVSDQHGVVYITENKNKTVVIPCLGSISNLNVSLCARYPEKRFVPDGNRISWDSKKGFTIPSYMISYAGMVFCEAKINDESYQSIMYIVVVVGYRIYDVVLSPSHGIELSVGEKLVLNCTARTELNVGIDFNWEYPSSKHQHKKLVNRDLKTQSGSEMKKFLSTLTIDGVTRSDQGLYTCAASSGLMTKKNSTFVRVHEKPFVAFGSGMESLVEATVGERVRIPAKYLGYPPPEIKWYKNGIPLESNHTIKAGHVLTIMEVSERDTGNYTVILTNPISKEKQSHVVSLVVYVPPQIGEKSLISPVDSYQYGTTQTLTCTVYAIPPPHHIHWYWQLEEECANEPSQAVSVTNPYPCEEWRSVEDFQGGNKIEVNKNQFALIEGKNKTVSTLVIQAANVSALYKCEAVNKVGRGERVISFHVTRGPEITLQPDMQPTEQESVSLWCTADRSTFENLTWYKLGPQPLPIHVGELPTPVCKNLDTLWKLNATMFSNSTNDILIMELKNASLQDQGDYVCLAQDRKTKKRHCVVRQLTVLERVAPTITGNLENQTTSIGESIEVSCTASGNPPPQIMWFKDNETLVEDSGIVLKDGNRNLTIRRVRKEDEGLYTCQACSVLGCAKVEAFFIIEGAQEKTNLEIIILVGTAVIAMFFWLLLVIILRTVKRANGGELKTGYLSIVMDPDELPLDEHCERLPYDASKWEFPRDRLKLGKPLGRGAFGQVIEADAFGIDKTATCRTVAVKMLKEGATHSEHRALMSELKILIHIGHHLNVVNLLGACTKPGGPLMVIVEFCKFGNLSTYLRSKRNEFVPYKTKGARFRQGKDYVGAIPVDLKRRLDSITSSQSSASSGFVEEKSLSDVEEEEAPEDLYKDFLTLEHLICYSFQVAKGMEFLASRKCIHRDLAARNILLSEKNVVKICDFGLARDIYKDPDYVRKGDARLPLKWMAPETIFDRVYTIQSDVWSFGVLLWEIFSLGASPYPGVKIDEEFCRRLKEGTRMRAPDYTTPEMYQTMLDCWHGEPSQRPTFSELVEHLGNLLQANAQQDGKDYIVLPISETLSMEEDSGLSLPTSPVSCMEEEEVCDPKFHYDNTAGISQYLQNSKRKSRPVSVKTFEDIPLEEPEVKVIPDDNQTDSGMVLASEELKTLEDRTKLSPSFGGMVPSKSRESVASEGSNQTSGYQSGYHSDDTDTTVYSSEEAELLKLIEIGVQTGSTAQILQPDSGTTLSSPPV
Mitogen-activated protein kinase 10 (Homo sapiens), sequence (P53779 whole entry): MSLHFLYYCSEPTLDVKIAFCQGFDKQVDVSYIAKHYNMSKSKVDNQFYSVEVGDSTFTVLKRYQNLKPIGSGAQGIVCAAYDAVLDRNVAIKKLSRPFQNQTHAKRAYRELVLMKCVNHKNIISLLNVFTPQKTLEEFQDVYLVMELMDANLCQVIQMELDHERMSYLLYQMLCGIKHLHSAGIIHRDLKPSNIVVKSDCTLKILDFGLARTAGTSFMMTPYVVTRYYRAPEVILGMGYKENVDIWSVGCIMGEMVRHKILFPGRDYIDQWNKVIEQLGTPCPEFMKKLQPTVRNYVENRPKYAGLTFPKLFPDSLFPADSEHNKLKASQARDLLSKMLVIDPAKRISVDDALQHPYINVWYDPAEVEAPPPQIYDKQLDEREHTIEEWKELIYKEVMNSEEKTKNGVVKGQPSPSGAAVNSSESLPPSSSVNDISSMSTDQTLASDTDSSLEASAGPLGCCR
LIM domain kinase 1 (Homo sapiens), sequence (P53667 whole entry, looked up, the tested form may be a part): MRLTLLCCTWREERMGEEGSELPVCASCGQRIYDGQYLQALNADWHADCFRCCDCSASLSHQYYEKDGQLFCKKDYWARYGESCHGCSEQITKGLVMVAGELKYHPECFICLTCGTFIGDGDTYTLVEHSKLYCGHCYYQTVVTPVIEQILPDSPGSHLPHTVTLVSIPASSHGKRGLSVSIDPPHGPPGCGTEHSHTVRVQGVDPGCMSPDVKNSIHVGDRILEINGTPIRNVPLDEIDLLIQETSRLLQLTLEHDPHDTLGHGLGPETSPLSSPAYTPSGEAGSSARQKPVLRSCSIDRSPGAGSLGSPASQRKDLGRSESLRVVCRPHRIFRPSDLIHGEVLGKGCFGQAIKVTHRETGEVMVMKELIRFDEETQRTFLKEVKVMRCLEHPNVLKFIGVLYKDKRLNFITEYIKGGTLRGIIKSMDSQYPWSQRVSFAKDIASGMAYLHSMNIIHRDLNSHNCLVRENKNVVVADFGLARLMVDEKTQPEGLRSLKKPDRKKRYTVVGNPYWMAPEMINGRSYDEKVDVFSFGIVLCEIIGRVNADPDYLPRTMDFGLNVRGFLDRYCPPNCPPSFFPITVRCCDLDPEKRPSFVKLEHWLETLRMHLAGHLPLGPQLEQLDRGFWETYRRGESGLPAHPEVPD

With `O=C1NC(=O)/C(=C/c2ccc3c(c2)OC(F)(F)O3)S1`, the residual activity is 83% in [1]; 105% in [2]; 97% in assay [3]; 110% in assay [4]; 88% in assay [5]; 102% in assay [6]. Further, the residual activity was found to be 94% in assay [7], 89% in assay [8], 89% in [9] and 125% in assay [10].

Take `COc1ccc(C(=O)Nc2sc3c(c2C(N)=O)CCCC3)cc1OC`: the residual activity in assay [1] was 69%; in assay [2] it was 71%; in assay [3], 75%; in [4], 102%; in [5], 86%; in assay [6], 104%. Besides, the residual activity in [7] stood at 105%; in assay [8], 100%; in assay [9], 87%; in [10] it was 100%.

Take `O=C1c2ccccc2-[n+]2ccc3c([nH]c4ccccc43)c21`: the residual activity came out at 62% in [1]; 88% in [2]; 78% in [3]; 91% in [4]; 88% in assay [5]; 100% in assay [6]. The residual activity is 97% in assay [7], 94% in assay [8], 90% in [9] and 85% in assay [10].

On to `CCC(=O)Nc1ccc2ncnc(Nc3cccc(Br)c3)c2c1`, for which the residual activity in assay [1] is 37%; in assay [2], 95%; in [3], 75%; in [4], 97%; in assay [5], 76%; in [6] it was 96%. The residual activity came out at 96% in assay [7], 50% in [8], 33% in assay [9] and 79% in assay [10].

Regarding `Cn1nc2c3c(cccc31)C(=O)c1ccccc1-2`, the residual activity in assay [1] is 9%; in assay [2], 84%; in assay [3], 45%; in assay [4], 86%; in assay [5], 80%; in [6] it was 102%. Besides, the residual activity in assay [7] stood at 84%; in [8], 73%; in assay [9], 68%.

On to `COc1ccc(CNc2nc(N(CCO)CCO)nc3c2ncn3C(C)C)cc1`, for which the residual activity in assay [1] was found to be 70%; in assay [2], 79%; in assay [3], 74%; in assay [4], 90%; in assay [5], 88%; in [6], 126%. In addition, the residual activity stood at 73% in assay [7], 101% in assay [8], 88% in assay [9] and 62% in assay [10].

As for `Cn1cc(/C=C2\C(=O)Nc3ccc(S(N)(=O)=O)cc32)c2ccccc21`, the residual activity in assay [1] was 40%; in assay [2], 28%; in [3] it was 7%; in assay [4] it was 101%; in assay [5] it was 53%; in assay [6], 103%. Also, the residual activity in assay [7] was 100%; in [8], 45%; in [9] it was 7%; in assay [10] it was 20%.

As to `O=Nc1c(-c2c(O)[nH]c3ccccc23)[nH]c2ccccc12`, the residual activity was -2% in [1]; 4% in assay [2]; 1% in assay [3]; 61% in assay [4]; 21% in [5]; 83% in assay [6]. Further, the residual activity in [7] was 44%; in assay [8], 66%; in assay [9], 71%; in assay [10], 13%.

Regarding `Cc1cc2ncc(-c3ccccc3)nc2cc1C`, the residual activity in [1] worked out at 70%; in assay [2], 92%; in assay [3] it was 79%; in assay [4] it was 109%; in assay [5], 93%; in [6], 108%. Besides, the figures for the residual activity in assay [7], in [8] and in assay [9] were 99%, 89% and 93%, respectively.

On to `COc1ccc(S(=O)(=O)N(CCO)c2ccccc2CN(C)C/C=C/c2ccc(Cl)cc2)cc1`, for which the residual activity in assay [1] turned out to be 88%; in [2], 100%; in [3] it was 95%; in assay [4], 93%; in [5], 83%; in assay [6], 100%. Also, the residual activity amounted to 93% in assay [7], 107% in [8], 89% in [9] and 80% in [10].

As to `Cn1cnc2cc3c(Nc4cccc(Br)c4)ncnc3cc21`, the residual activity was found to be 9% in assay [1]; 49% in assay [2]; 19% in assay [3]; 105% in assay [4]; 57% in assay [5]; 101% in [6]. Besides, the residual activity in [7] came to 99%; in assay [8], 31%; in assay [9], 10%; in [10], 42%.

`Cc1ccc(NC2=CC(=O)c3sc(C)nc3C2=O)cc1`: the residual activity was found to be 82% in assay [1]; 97% in assay [2]; 89% in assay [3]; 84% in assay [4]; 82% in assay [5]; 98% in assay [6]. Further, the residual activity in assay [7] is 98%; in assay [8], 113%; in assay [9] it was 105%; in [10], 86%.

As for `O=C(Nc1cccc(Nc2nccc(Nc3cccc(C(F)(F)F)c3)n2)c1)C1CC1`, the residual activity in [1] was -3%; in [2], 81%; in [3], 25%; in assay [4], 26%; in [5] it was 4%; in assay [6], 100%. Further, the residual activity in assay [7] was 94%; in assay [8] it was 66%; in assay [9] it was 44%; in assay [10], 73%.

On to `O=C(O)c1ccc2c3c1cccc3c(=O)n1c3ccccc3nc21`, for which the residual activity stood at 34% in [1]; 41% in assay [2]; 56% in [3]; 101% in [4]; 89% in assay [5]; 107% in assay [6]. The residual activity in assay [7] came to 95%; in assay [8] it was 60%; in [9] it was 39%; in assay [10], 83%.

Regarding `O=C1Nc2cc(Br)ccc2/C1=C1/Nc2ccccc2/C1=N\O`, the residual activity in assay [1] was 16%; in [2], 3%; in assay [3] it was 2%; in assay [4] it was 33%; in [5], 49%; in [6], 99%. Besides, the residual activity in assay [7] worked out at 81%; in assay [8], 72%; in assay [9], 69%; in assay [10], 2%.

For the compound `CO[C@@H]1[C@H](N(C)C(=O)c2ccccc2)C[C@H]2O[C@]1(C)n1c3ccccc3c3c4c(c5c6ccccc6n2c5c31)C(=O)NC4`, the residual activity in assay [1] stood at 27%; in [2] it was 3%; in assay [3], 2%; in [4], 22%; in assay [5], 4%; in assay [6], 95%. For the same compound, the residual activity in assay [7] is 93%; in [8], 21%; in [9], 9%; in assay [10], 13%.

`COc1cc2ncnc(N3CCN(C(=O)Nc4ccc(Oc5ccccc5)cc4)CC3)c2cc1OC`: the residual activity in assay [1] is 89%; in assay [2] it was 80%; in assay [3] it was 38%; in [4] it was 54%; in [5] it was 14%; in assay [6], 99%. For the same compound, the residual activity was 89% in assay [7], 90% in assay [8], 85% in assay [9] and 98% in [10].

The values are drawn from ChEMBL document CHEMBL2218924, “A broad activity screen in support of a chemogenomic map for kinase signalling research and drug discovery” (Biochem J, 2013).
